This passage reports binding signal results from publication PMC10668032, “Altered binding affinity of SIX1-Q177R correlates with enhanced WNT5A and WNT pathway effector expression in Wilms tumor”.

Whole data set: some 33,000 sequences, median “e-score” near -0.05, cut for the highest 2% near 0.38. The full list was thinned out, with the highest values kept by preference.

This test deals with T1, SIX1-Q177R homeodomain (human, UniProt Q15475 108-198, Q177R).
T1 sequence: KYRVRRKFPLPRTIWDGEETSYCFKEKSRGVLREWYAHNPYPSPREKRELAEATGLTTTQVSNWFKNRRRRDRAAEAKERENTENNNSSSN
Briefly: universal protein binding microarray; Universal all-10-mer PBM (8x60K, AMADID 030236), 300 nM GST-tagged protein, Alexa Fluor 488 anti-GST; buffer, salt, pH and temperature not stated (as in Berger); high values mean tight binding. The settings on record: protein: ivt; tags: N-terminal GST; dsDNA, one strand shown. The method, boiled down:
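Binding was expressed as 8-mer E-scores calculated with the Universal PBM Analysis Suite. The GST-tagged homeodomains, made by in vitro transcription/translation, were applied in duplicate at 300 nM final concentration to universal 'all 10-mer' protein binding microarrays (8×60K format).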
Regarding GATACCAA, the binding signal was 0.263 ± 0.0211 E-score. Turning to AAGGTGTC, the binding signal was determined as 0.4706 ± 0.00267 E-score. Next, ACTTACGC: 0.164 ± 0.00788 E-score; GCGTATAC: 0.158 ± 0.00385 E-score; ACACTACC: 0.421 ± 0.00623 E-score. Next, ACCCTGGA: 0.168 ± 0.028 E-score; CACTCTCC: 0.192 ± 0.0425 E-score. The value for ACCAAGTG was 0.208 ± 0.0393 E-score. Consider GTAAGCAC, for which the binding signal worked out at 0.189 ± 0.00735 E-score. For the sequence GTGTGCTA, the binding signal was found to be 0.321 ± 0.0179 E-score. Consider CACTAGTC, for which the binding signal worked out at 0.208 ± 0.0318 E-score. Take AACACCCT: the binding signal amounted to 0.4609 ± 0.00173 E-score. Turning to CCACCCTA, the binding signal was 0.174 ± 0.00684 E-score.

In the case of GAACCCAC, the binding signal is 0.19 ± 0.0124 E-score. The value for ACACTCGA was 0.358 ± 0.0137 E-score; that for CACCCAGG was 0.284 ± 0.0239 E-score. Next, GTCTCATA: 0.179 ± 0.0328 E-score; ACACTGAG: 0.354 ± 0.00682 E-score; CGAACACC: 0.4736 ± 0.00203 E-score. On to CGACACAC, for which the binding signal is 0.345 ± 0.0318 E-score.

For the sequence ATACCCCA, the binding signal came out at 0.254 ± 0.016 E-score. The value for CTACTCCA was 0.242 ± 0.00788 E-score. As to CACGCATC, the binding signal was determined as 0.168 ± 0.00731 E-score. The value for AGAGTGTC was 0.412 ± 0.00919 E-score; that for AGCACGCA was 0.24 ± 0.0253 E-score; that for GGGCGGTA was 0.18 ± 0.0297 E-score. The value for GACACAGC was 0.17 ± 0.0393 E-score. As to CTCAACAC, the binding signal came to 0.393 ± 0.0141 E-score. Next, GGATCACC: 0.203 ± 0.0315 E-score; CGATGTAC: 0.254 ± 0.0159 E-score. On to CAGACACA, for which the binding signal is 0.19 ± 0.0525 E-score. Turning to GCACCGAA, the binding signal turned out to be 0.156 ± 0.0137 E-score. Next, CACCTGAA: 0.2354 ± 0.0017 E-score; CAAGTGTA: 0.392 ± 0.0272 E-score; CTCCCCGC: 0.168 ± 0.0157 E-score.

As to CACGGCTG, the binding signal came out at 0.201 ± 0.0155 E-score.

In the case of CGGATCCC, the binding signal is 0.235 ± 0.023 E-score. For the sequence ACACGTAG, the binding signal was found to be 0.325 ± 0.012 E-score. Regarding GGTGTACA, the binding signal amounted to 0.4817 ± 0.00156 E-score. GACACTCA: the binding signal worked out at 0.422 ± 0.00429 E-score.

Turning to ACACACTA, the binding signal was 0.267 ± 0.012 E-score. The value for ATGGAGAC was 0.174 ± 0.0638 E-score; that for CACACGCG was 0.296 ± 0.0321 E-score; that for ACCCCAAT was 0.266 ± 0.0184 E-score. The value for AGCCCGGG was 0.157 ± 0.00865 E-score; that for CACGACTG was 0.19 ± 0.0173 E-score; that for CACACTCA was 0.21 ± 0.0192 E-score.

With GTAATCGA, the binding signal was 0.204 ± 0.015 E-score. The value for GCTACCAC was 0.181 ± 0.00856 E-score; that for AACCACAC was 0.281 ± 0.0163 E-score; that for AGTGTATC was 0.399 ± 0.0163 E-score.

With CACACTCC, the binding signal came to 0.291 ± 0.0144 E-score. The value for AAGTGTCA was 0.418 ± 0.0194 E-score. As for TATTTACA, the binding signal was found to be 0.311 ± 0.0362 E-score.

Consider AACACGTA, for which the binding signal turned out to be 0.343 ± 0.0046 E-score. Next, GACACCTA: 0.463 ± 0.00697 E-score. Turning to GGAGGGGA, the binding signal is 0.158 ± 0.02 E-score. The value for CGTACACC was 0.483 ± 0.00107 E-score; that for CACATTTC was 0.186 ± 0.0176 E-score. Next, GGGTGCGA: 0.181 ± 0.00744 E-score; CGCGTACA: 0.2538 ± 0.00208 E-score; ACGTAGTG: 0.23 ± 0.0205 E-score. Next, GTATCGGA: 0.2544 ± 0.00158 E-score. Regarding CTTTACAC, the binding signal came out at 0.431 ± 0.0203 E-score. Next, ATGGCCGA: 0.155 ± 0.00984 E-score; AACACGGG: 0.432 ± 0.00733 E-score. The value for CTCCACAC was 0.251 ± 0.0305 E-score; that for CACACACG was 0.248 ± 0.0453 E-score. Next, ACTTGGTG: 0.2882 ± 0.00137 E-score.

Turning to CGATACAC, the binding signal stood at 0.402 ± 0.0188 E-score. Next, GGTGGGTA: 0.165 ± 0.0261 E-score; AGAAAACA: 0.192 ± 0.0184 E-score; CACAACAA: 0.168 ± 0.00449 E-score. For the sequence CTTTTACA, the binding signal is 0.17 ± 0.0837 E-score. CAACCGTG: the binding signal was found to be 0.187 ± 0.0215 E-score. In the case of TGAACACA, the binding signal worked out at 0.173 ± 0.0727 E-score. Next, CACCCAAG: 0.366 ± 0.00569 E-score.

On to CAACCCCC, for which the binding signal was 0.242 ± 0.0559 E-score. In the case of ATACGGTG, the binding signal was determined as 0.276 ± 0.0116 E-score. The value for ACCTTCCT was 0.264 ± 0.0494 E-score; that for GATACCGA was 0.214 ± 0.0181 E-score. For the sequence CACCGCAG, the binding signal was found to be 0.241 ± 0.0286 E-score. The value for CTAGTATC was 0.161 ± 0.0474 E-score; that for CCACTACA was 0.298 ± 0.0151 E-score; that for CACCGAAA was 0.329 ± 0.00917 E-score. Turning to CGTGTCAG, the binding signal was 0.441 ± 0.0089 E-score. Next, ACACGACA: 0.404 ± 0.00581 E-score; CCCCTCAC: 0.203 ± 0.0371 E-score; ACCCCCAT: 0.272 ± 0.0289 E-score. Next, CCCCCGCA: 0.218 ± 0.0293 E-score. Next, GGGGTAGA: 0.194 ± 0.0142 E-score; AACCCACA: 0.157 ± 0.00573 E-score. As for CCCCAAGG, the binding signal came to 0.218 ± 0.0124 E-score. Next, ACCCCCGG: 0.305 ± 0.0423 E-score; GGGCGACA: 0.156 ± 0.0211 E-score. The value for CGCTTACA was 0.196 ± 0.0288 E-score. Take GGTGCCAA: the binding signal stood at 0.187 ± 0.0523 E-score. As to GTGTTCGA, the binding signal was 0.409 ± 0.0112 E-score. Next, ACGACCCG: 0.179 ± 0.0515 E-score; CAAACTAG: 0.152 ± 0.0273 E-score. On to ACCCTCGT, for which the binding signal was 0.1905 ± 0.000806 E-score. In the case of TGCGAACA, the binding signal was found to be 0.158 ± 0.012 E-score.

As for AAGGATAC, the binding signal is 0.275 ± 0.00871 E-score. Next, TACACGGA: 0.402 ± 0.00597 E-score; GTATCGAA: 0.199 ± 0.0103 E-score.

On to CGAACACA, for which the binding signal was 0.215 ± 0.0469 E-score. Next, ACACACGC: 0.267 ± 0.0306 E-score; GGGTACCC: 0.234 ± 0.00584 E-score; CACTGGCA: 0.28 ± 0.0195 E-score.

Turning to CTTTGACA, the binding signal was 0.219 ± 0.022 E-score. AGGGGTAA: the binding signal is 0.224 ± 0.0133 E-score. For CGGGCACA, the binding signal stood at 0.1994 ± 0.000764 E-score.

With ATTGCGTG, the binding signal is 0.183 ± 0.0294 E-score. The value for AACGGGTG was 0.314 ± 0.00327 E-score; that for AGTACACG was 0.4259 ± 0.00113 E-score; that for CCGGGTAC was 0.294 ± 0.0102 E-score. For AACTAACA, the binding signal came to 0.2417 ± 0.000339 E-score. In the case of ACCCTGCT, the binding signal was found to be 0.19 ± 0.00245 E-score. Turning to AACTCACA, the binding signal was 0.174 ± 0.0813 E-score.

In the case of AGTGGTGC, the binding signal stood at 0.2454 ± 0.00132 E-score. GAACACAC: the binding signal worked out at 0.319 ± 0.0348 E-score.

In the case of AGGGGTTC, the binding signal came to 0.193 ± 0.0251 E-score. Next, CGCATTGC: 0.166 ± 0.0234 E-score; GGGAGTTA: 0.2077 ± 0.00099 E-score; CCCTGAGG: 0.177 ± 0.00892 E-score. Next, ACACAAAG: 0.236 ± 0.0826 E-score. The value for AAACACGT was 0.307 ± 0.0183 E-score; that for ATTTACAC was 0.451 ± 0.0245 E-score; that for CACCCGGA was 0.388 ± 0.0297 E-score. In the case of ACACGCTC, the binding signal turned out to be 0.384 ± 0.0032 E-score. With ACACGTAC, the binding signal stood at 0.353 ± 0.00478 E-score. For CCTAACAC, the binding signal was found to be 0.404 ± 0.00657 E-score. The value for ACACCATG was 0.4696 ± 0.00232 E-score. In the case of ACACGTAT, the binding signal came out at 0.388 ± 0.00574 E-score.

On to ACCACCCT, for which the binding signal was found to be 0.183 ± 0.0205 E-score.

For CCTGCACC, the binding signal was 0.16 ± 0.00461 E-score. Next, ACACGTGT: 0.4552 ± 0.00158 E-score; AGGTGCTC: 0.158 ± 0.0126 E-score.

On to ACGTGGTG, for which the binding signal came to 0.3594 ± 0.00155 E-score. With TAGTGTCA, the binding signal is 0.454 ± 0.00792 E-score.

Turning to CACACCGC, the binding signal amounted to 0.412 ± 0.0184 E-score. For the sequence TGTACACA, the binding signal came out at 0.353 ± 0.00919 E-score. Next, CCCTTAAC: 0.152 ± 0.0479 E-score; GCAGGGTA: 0.162 ± 0.00253 E-score. Next, CACGCCGG: 0.287 ± 0.0131 E-score; CACCAGCG: 0.22 ± 0.0046 E-score; CCCCGACG: 0.162 ± 0.0371 E-score.

In the case of GCACCAGA, the binding signal came out at 0.181 ± 0.0305 E-score. The value for CTGGTGTC was 0.4826 ± 0.00371 E-score; that for GGACACCC was 0.48 ± 0.00768 E-score. The value for CCTTACAC was 0.439 ± 0.0105 E-score; that for ACACTAAA was 0.345 ± 0.0117 E-score; that for ACAGGGGT was 0.266 ± 0.0127 E-score. CAAGGACA: the binding signal came to 0.194 ± 0.0363 E-score. The value for AATGGACA was 0.174 ± 0.00513 E-score; that for AGGATACC was 0.337 ± 0.0124 E-score; that for CACTACGG was 0.188 ± 0.0252 E-score. Turning to ACCCTTAA, the binding signal worked out at 0.175 ± 0.0783 E-score. In the case of AGTGTCAA, the binding signal came to 0.424 ± 0.0101 E-score. For the sequence CATGCACC, the binding signal is 0.165 ± 0.0266 E-score. Next, TGTGTTAA: 0.171 ± 0.00303 E-score.

For the sequence GTGTCCGA, the binding signal is 0.413 ± 0.0127 E-score. Next, ACCTATAC: 0.2048 ± 0.00123 E-score; AGGGGGTG: 0.396 ± 0.00554 E-score.

As to ACCCCGCT, the binding signal came out at 0.209 ± 0.0248 E-score. In the case of ATAACCCC, the binding signal was determined as 0.266 ± 0.0237 E-score.

AGTGACTC: the binding signal was 0.193 ± 0.0365 E-score. In the case of CCAATTTA, the binding signal came to 0.238 ± 0.0221 E-score.

On to ACACGCGT, for which the binding signal was found to be 0.402 ± 0.0109 E-score. In the case of AGAGGTGC, the binding signal worked out at 0.19 ± 0.0288 E-score. On to TAGTGACA, for which the binding signal amounted to 0.211 ± 0.0357 E-score. Regarding GTGCTCCA, the binding signal is 0.183 ± 0.0244 E-score.
